Reference: PubChem BioAssay
Active and inactive are the calls of the source. Unless noted, how the calls were made is not given here.

Columns and labels:
[1] = tested on: Wnt5a (protein binding on small-molecule microarray); test: small molecules binding Wnt5a protein – biophysical, small-molecule microarray, 635/667 nm fluorescence, primary screen (AID 1142); conditions: 635 nm fluorescence, higher = more signal;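 further: fluorescence read at 667 nm with signal to noise per printed feature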
[2] = ATP-based viability of Huh7 replicon cells – cell-based, CellTiter-Glo luminescence, basal, 48 h, cytotoxicity control for HCV replication inhibitor project, primary screen (AID 1143); conditions: higher = more signal, called active from +8 up or from −8 down;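 further: Huh7 hepatoma cells carrying a hepatitis C replication reporter with no stimulus; test concentration not given here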
[3] = Pseudomonas biofilm growth suppression – PAO1 strain, BacTiter-Glo luminescence, LB-PBS, primary screen (AID 1144); conditions: P. aeruginosa PAO1 biofilm, 12 h, higher = more signal
[4] = basal CRE-LacZ reporter activity in PC12 – cell-based, unstimulated, primary screen (AID 1145); conditions: no forskolin, luminescence, 4.5 h, higher = more signal, called active from +8 up or from −8 down
[5] = forskolin-driven CRE-LacZ activity in PC12 – cell-based, CRE-LacZ reporter, forskolin-stimulated, primary screen (AID 1146); conditions: luminescence, 4.5 h, higher = more signal, called active from +8 up or from −8 down;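 further: PC12 cells with 6xCRE LacZ reporter stimulated by forskolin 10 µM; beta-galactosidase reporter signal reflecting CREB driven transcription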
[6] = target: Streptavidin (Streptomyces avidinii) (UniProt P22629); test: compounds binding control protein streptavidin – biophysical, small-molecule microarray, 635/667 nm fluorescence, artefact control for SMM compound annotation, primary screen (AID 1147); conditions: higher = more signal;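 further: signal reflects streptavidin binding to arrayed compounds as a control protein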
[7] = probe aInhba binding on compound microarray – biochemical, small-molecule microarray, 635/667 nm fluorescence, primary screen (AID 1148); conditions: higher = more signal;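 further: score merges 667nm spot fluorescence with signal-to-noise for antibody binding to printed compounds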
Torsin-1A (Homo sapiens) [8] = target: Torsin-1A (Homo sapiens) (UniProt O14656); test: TOR1A wild-type binding on microarray – cell lysate, small-molecule microarray, lysate, 635/667 nm, primary screen (AID 1149); conditions: COS7 hTOR1A-WT lysate, 635 nm fluorescence, higher = more signal
Torsin-1A (Homo sapiens) [9] = target: Torsin-1A (Homo sapiens) (UniProt O14656); test: torsin A mutant lysate binding on microarrays – cell lysate, small-molecule microarray, COS7 lysate, 635/667 nm fluorescence, primary screen (AID 1150); conditions: COS7 hTOR1A mutant lysate, 635 nm fluorescence, higher = more signal;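 further: score pools 667 nm emission and signal to noise measuring lysate protein binding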
[10] = tested on: Sonic hedgehog protein (Shh); test: Sonic hedgehog microarray binding compounds – biochemical, small-molecule microarray, 635/667 nm fluorescence, primary screen (AID 1151); conditions: 635 nm fluorescence, higher = more signal;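 further: Shh protein binding to compounds spotted on small-molecule microarray slides; score combines spot fluorescence intensity with signal-to-noise across triplicate slides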

Chain of Streptavidin (Streptomyces avidinii) (P22629 whole entry, looked up): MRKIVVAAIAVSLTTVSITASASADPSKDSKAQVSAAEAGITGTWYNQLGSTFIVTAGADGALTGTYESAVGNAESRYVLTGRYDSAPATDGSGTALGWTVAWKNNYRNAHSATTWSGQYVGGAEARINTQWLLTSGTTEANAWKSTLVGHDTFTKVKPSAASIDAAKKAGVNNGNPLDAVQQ
Chain of Torsin-1A (Homo sapiens) (O14656 whole entry, looked up): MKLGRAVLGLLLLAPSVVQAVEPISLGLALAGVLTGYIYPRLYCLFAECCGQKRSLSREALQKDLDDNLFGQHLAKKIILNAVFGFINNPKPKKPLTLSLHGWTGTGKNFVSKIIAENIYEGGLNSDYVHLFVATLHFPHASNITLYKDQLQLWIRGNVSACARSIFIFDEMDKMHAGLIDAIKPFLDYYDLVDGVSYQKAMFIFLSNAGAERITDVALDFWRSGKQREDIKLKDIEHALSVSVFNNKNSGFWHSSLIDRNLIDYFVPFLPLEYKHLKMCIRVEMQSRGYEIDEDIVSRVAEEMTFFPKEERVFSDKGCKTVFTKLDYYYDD

Structure (SMILES) | composite z-score [1] | z-score [2] | z-score [3] | z-score [4] | z-score [5] | composite z-score [6] | composite z-score [7] | composite z-score (Torsin-1A (Homo sapiens) [8]) | composite z-score (Torsin-1A (Homo sapiens) [9]) | composite z-score [10]
CCOC(=O)[C@H](CC(C)C)NC(=O)CCC1CC(OC(=O)NCc2ccc3c(c2)OCO3)CC2(CCCC(COC(=O)NCc3ccccc3)O2)O1 (stereo not given in full) | -0.0368 | -0.72 (inactive) | 0.0377 (inactive) | -0.437 (inactive) | -0.256 (inactive) | 0.324 | 0.0712 | 0.288 | 0.245 | 1.84
CC(CCN1CCCCc2nc(C)c(C)cc21)=NO[C@H](C)c1cn([C@@H]2COC[C@H]2O)nn1 | 0.229 | -0.216 (inactive) | 0.184 (inactive) | -0.482 (inactive) | -0.445 (inactive) | 1.12 | -0.0701 | 2.71 | 2.5 | 2.01
CC(C)=CCCC(C)=CCON=C1[C@H]2CCn3c(=O)n(-c4ccccc4)c(=O)n3[C@H]2[C@H](O)[C@@H]2O[C@H]12 | 0.0694 | -1.7 (inactive) | -0.044 (inactive) | -0.473 (inactive) | -0.271 (inactive) | 1.07 | 0.0319 | 1.02 | 0.413 | 1.38
C[C@@H]1CC[C@H]2C(=O)OC(Cc3ccccc3)CN2[C@H]1c1ccc(Br)cc1 (stereo not given in full) | -0.0444 | -0.395 (inactive) | 0.7 (inactive) | 1.2 (inactive) | -0.517 (inactive) | 0.221 | -0.0963 | 0.172 | -0.0439 | 0.513
COc1ccc(O[C@H]2C=C[C@@H](c3ccccc3)O[C@@H]2CON=C(C)CCN2CCCc3nc(C)c(C)cc32)cc1 | 0.0474 | -0.381 (inactive) | -0.291 (inactive) | 2.46 (inactive) | 0.544 (inactive) | 0.294 | -0.0079 | 0.476 | 0.46 | 0.661
C[C@H]1CC[C@H]2C(=O)N[C@H](Cc3ccccc3)C(=O)N2[C@@H]1c1ccccc1 | 0.132 | 0.21 (inactive) | 0.108 (inactive) | -0.072 (inactive) | 0.901 (inactive) | 0.119 | -0.233 | 0.345 | 0.52 | 0.401
CON=C(C)CCC(=O)OC[C@H]1O[C@H](C#Cc2ccccc2)C=C[C@@H]1Oc1ccc(C)cc1 | 0.0488 | -1.85 (inactive) | -0.0775 (inactive) | 0.415 (inactive) | 1.24 (inactive) | 0.0457 | -0.016 | 0.552 | -0.0451 | 0.597
CC(CCN1CCCc2nc(C)c(C)cc21)=NO[C@@H](C)c1cn([C@H](CO)Cc2ccccc2)nn1 | 0.0241 | -0.0864 (inactive) | 0.0842 (inactive) | -1.21 (inactive) | -0.82 (inactive) | 0.525 | 0.153 | 0.639 | 0.686 | 0.71
O=C1C=C[C@@H](O)[C@@H]2[C@@H]3C(=O)N(c4cccc(Oc5ccccc5)c4)C(=O)[C@@H]3CC[C@@H]12 | -0.136 | -3.63 (inactive) | -0.743 (inactive) | 1.43 (inactive) | -0.358 (inactive) | 0.061 | -0.128 | 0.96 | -0.118 | 0.64
CCOC(=O)[C@H](CC(C)C)NC(=O)CCC1CC(OC(=O)NCc2ccc3c(c2)OCO3)CC2(CCCC(COC(=O)NCCc3ccc(Cl)cc3)O2)O1 (stereo not given in full) | 0.277 | -0.197 (inactive) | -0.0985 (inactive) | 0.737 (inactive) | 0.501 (inactive) | 0.288 | -0.089 | -0.157 | 0.361 | 1.86
CC(C)=NOC(C)CN1CCCc2nc(C)c(C)cc21 (stereo not given) | 0.299 | 0.431 (inactive) | -0.905 (inactive) | 0.0757 (inactive) | -0.263 (inactive) | -0.0623 | 0.0074 | 0.111 | 0.386 | 1.35
CO[C@H]1COC(=O)[C@H](C)COC(=O)[C@@H](OCc2ccccc2)C=C[C@@H]1C | -0.19 | -0.108 (inactive) | -0.462 (inactive) | -0.745 (inactive) | -0.786 (inactive) | -0.316 | -0.273 | 0.489 | 0.214 | 0.307
O=C1[C@H]2[C@H]3[C@H](O)[C@H](O)CC(=NO[C@@H]4O[C@H](CO)[C@@H](O)[C@H](O)[C@H]4O)[C@@H]3CC[C@H]2C(=O)N1c1cccc(Oc2ccccc2)c1 | 0.0469 | 0.353 (inactive) | -0.774 (inactive) | 0.967 (inactive) | 0.314 (inactive) | 0.532 | -0.0504 | 0.787 | 0.0995 | 0.828
CC(CCC(=O)OC[C@H]1O[C@H](C#Cc2ccccc2)C=C[C@@H]1Oc1ccc(C)cc1)=NOC(C)CN1CCCc2nc(C)c(C)cc21 (stereo not given in full) | 0.0127 | -0.386 (inactive) | 0.0692 (inactive) | 0.336 (inactive) | 0.51 (inactive) | 0.727 | -0.0259 | 0.313 | -0.0361 | 0.298
COC(=O)[C@H](C)NC(=O)CCC1CC(OC(=O)NCCc2ccc(F)cc2)CC2(CCCC(COC(=O)NCCc3ccccc3OC)O2)O1 (stereo not given in full) | 0.249 | 0.137 (inactive) | 0.351 (inactive) | 0.559 (inactive) | 0.0825 (inactive) | 0.553 | -0.343 | 0.284 | 0.519 | 0.985
Cc1ccc(C(C)C)n1C(=O)OC(C)(C)C | 0.211 | -0.841 (inactive) | -1.5 (inactive) | -0.708 (inactive) | 0.686 (inactive) | 0.963 | -0.176 | 0.356 | 0.196 | 0.675
COC(=O)[C@H](C)NC(=O)CCC1CC(OC(=O)NCc2ccc3c(c2)OCO3)CC2(CCCC(COC(=O)NCCC(C)C)O2)O1 (stereo not given in full) | 0.151 | -2.02 (inactive) | -0.174 (inactive) | -0.706 (inactive) | -1.22 (inactive) | 0.232 | -0.224 | 0.245 | 0.593 | 1.13
CCN1C(=O)[C@H]2[C@H]3[C@H](O)[C@H](O)CC(=NOC[C@@H](O)[C@H]4O[C@@H]5OC(C)(C)O[C@@H]5[C@H]4O)[C@@H]3CC[C@H]2C1=O | -0.0165 | 0.297 (inactive) | 0.685 (inactive) | -0.975 (inactive) | -0.799 (inactive) | 0.245 | -0.246 | 0.382 | 0.205 | 0.374
CC(CCC(=O)OC[C@H]1O[C@H](C#Cc2ccccc2)C=C[C@@H]1Oc1ccc(C)cc1)=NO[C@H](C)c1cn([C@@H]2COC[C@H]2O)nn1 | -0.0352 | -0.783 (inactive) | -0.763 (inactive) | 3.17 (inactive) | -0.0087 (inactive) | 0.197 | -0.101 | 0.587 | 0.326 | 0.39
CC[C@@H](c1ccccc1)n1c(=O)n2n(c1=O)[C@H]1[C@H](O)[C@@H]3O[C@@H]3C(=NOCc3ccccc3)[C@H]1CC2 | 0.0576 | -3.91 (inactive) | 0.479 (inactive) | 0.248 (inactive) | 0.706 (inactive) | 0.347 | -0.0131 | 0.106 | 0.223 | 1.05
CCc1cc2c(nc1CC)CCN(CCC(C)=NO[C@@H]1O[C@H](COC(C)=O)[C@@H](OC(C)=O)[C@H](OC(C)=O)[C@H]1OC(C)=O)C2 | 0.503 | -1.9 (inactive) | -1.19 (inactive) | 4.05 (inactive) | -0.26 (inactive) | 0.963 | -0.089 | 0.439 | 0.495 | 1.88
CO[C@@H]1[C@H](O)CO[C@H]1C=Cc1ccccc1 | -0.174 | -0.536 (inactive) | 0.165 (inactive) | -0.164 (inactive) | -0.43 (inactive) | -0.223 | -0.182 | -0.518 | 0.0143 | -0.0147
CCOC(=O)CCN1C(=O)[C@H]2[C@H]3[C@H](O)[C@H](O)CC(=NO[C@@H]4O[C@H](CO)[C@@H](O)[C@H](O)[C@H]4O)[C@@H]3CC[C@H]2C1=O | 0.231 | -0.784 (inactive) | 1.24 (inactive) | -0.748 (inactive) | 1.17 (inactive) | 0.036 | 0.0173 | 1.87 | 1.12 | 1.62
CC(=O)OC[C@H]1O[C@@H](ON=C2[C@H]3CCn4c(=O)n(-c5ccccc5)c(=O)n4[C@H]3[C@H](O)[C@@H]3O[C@H]23)[C@H](OC(C)=O)[C@@H](OC(C)=O)[C@@H]1OC(C)=O | 0.196 | 1.03 (inactive) | 1.56 (inactive) | -0.403 (inactive) | 0.265 (inactive) | 0.324 | 0.0282 | 0.0264 | 0.422 | 1.23
CCOC(=O)[C@H](CC(C)C)NC(=O)CCC1CC(OC(=O)NCCc2ccc(F)cc2)CC2(CCCC(COC(=O)NCc3cccc(C(F)(F)F)c3)O2)O1 (stereo not given in full) | 0.0465 | 0.215 (inactive) | 0.074 (inactive) | -0.437 (inactive) | 0.257 (inactive) | 0.0808 | -0.0762 | 0.0857 | 0.147 | 0.909
COc1ccc(COC(=O)NN=C2C[C@@H](O)[C@@H](O)[C@@H]3[C@@H]4C(=O)N(Cc5ccc6c(c5)OCO6)C(=O)[C@@H]4CC[C@H]23)cc1 | -0.343 | 0.0813 (inactive) | 0.939 (inactive) | 0.96 (inactive) | 0.0695 (inactive) | 0.61 | 0.0018 | -0.878 | -0.647 | -1.32
C[C@H]1CC[C@@H](C(=O)O)N[C@@H]1c1ccc(C#Cc2ccccc2)cc1 | 0.177 | -7 (inactive) | 0.696 (inactive) | 0.112 (inactive) | -1.58 (inactive) | 2.04 | -0.0403 | 0.587 | 0.439 | 1.53
CCc1cc2c(nc1CC)CCN(CCC(C)=NOC[C@@H](C)[C@H](OCc1ccccc1)C(C)C)C2 | -0.608 | -1.09 (inactive) | 0.241 (inactive) | 0.387 (inactive) | 0.113 (inactive) | -1.39 | -0.302 | -0.94 | -1.22 | -0.267
CCC1=NOC(CCC2CC(OC(=O)NCc3cccc4c3OCO4)CC3(CCCC(COC(=O)NCCc4ccc(Cl)cc4)O3)O2)C1 (stereo not given) | -0.165 | -0.379 (inactive) | 0.612 (inactive) | -0.0755 (inactive) | -0.51 (inactive) | -0.136 | -0.0963 | 0.217 | 0.672 | 0.358
CCOC(=O)[C@H](Cc1ccccc1)NC(=O)CCC1CC(OC(=O)NCc2ccc3c(c2)OCO3)CC2(CCCC(COC(=O)NCCOc3ccccc3)O2)O1 (stereo not given in full) | 0.0544 | -0.464 (inactive) | -1.09 (inactive) | -0.793 (inactive) | -0.361 (inactive) | 0.411 | -0.177 | 0.662 | 0.184 | 1.6
